Data published in PubChem BioAssay (NCI).
Compounds without any hit were thinned out: in the full panel of roughly 79,000, 15% have a hit. Unmarked numbers belong to inactive results. Activity calls are given as the source filed them. Cut-off read from the data, not from the text of the source: active = growth inhibition above about 70%; inactive = the rest.

What was measured:
[1] = NCI Yeast Anticancer Drug Screen. Data for the rad50 strain (AID 155);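 note: 0% = growth of vehicle-only cultures of the same strain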; details: S. cerevisiae rad50 strain growth inhibition, active compounds read high
Method in brief: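 Readout: growth inhibition relative to vehicle-treated cultures. Compound exposure was carried out in a genetically defined yeast strain deficient in DNA damage repair.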

[2] = NCI Yeast Anticancer Drug Screen. Data for the mec2-1 strain (AID 157); details: S. cerevisiae mec2-1 strain, active compounds read high
Method in brief: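 Strain: mec2-1 (DNA repair/cell cycle alteration). Compound exposure, then growth measured; inhibition expressed relative to vehicle.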

[3] = NCI Yeast Anticancer Drug Screen. Data for the sgs1 mgt1 strain (AID 161);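 note: 0% = growth of cultures given vehicle only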; details: S. cerevisiae sgs1 mgt1 strain, active compounds read high
Method in brief: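 Mutant yeast exposed to compound; growth scored against vehicle-only wells.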

[4] = NCI Yeast Anticancer Drug Screen. Data for the cln2 rad14 strain (AID 165);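 note: 0% = growth equal to vehicle treated cultures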; details: S. cerevisiae cln2 rad14 strain, active compounds read high
Method in brief: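 Compounds are applied to the cln2 rad14 yeast strain, and growth is then compared with that of vehicle-treated cultures to give inhibition.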

[5] = NCI Yeast Anticancer Drug Screen. Data for the bub3 strain (AID 167); details: S. cerevisiae bub3 mutant strain, active compounds read high
Method in brief: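 Readout: yeast growth inhibition, expressed relative to vehicle-only wells. The test organism is a mutant strain from a panel with lesions in DNA repair or checkpoint genes.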

[6] = NCI Yeast Anticancer Drug Screen. Data for the mlh1 rad18 strain (AID 175); details: S. cerevisiae mlh1 rad18 strain growth inhibition, active compounds read high
Method in brief: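 Read-out is yeast growth inhibition, calculated against vehicle-only controls. The compound was applied to a strain engineered with DNA damage repair alterations.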

[7] = at 5.0 µM (retest, dose inferred, filed as 0.5)
[8] = at 50.0 µM (retest, dose inferred, filed as 5.0)

Row | SMILES | growth inhibition [1, 7] [%] | growth inhibition [1, 8] | growth inhibition ([1]; at 50.0 µM) | growth inhibition [2, 7] [%] | growth inhibition [2, 8] | growth inhibition ([2]; at 50.0 µM) | growth inhibition [3, 7] [%] | growth inhibition [3, 8] | growth inhibition ([3]; at 50.0 µM) | growth inhibition [4, 7] [%] | growth inhibition [4, 8] | growth inhibition ([4]; at 50.0 µM) | growth inhibition [5, 7] [%] | growth inhibition [5, 8] | growth inhibition ([5]; at 50.0 µM) | growth inhibition [6, 7] [%] | growth inhibition [6, 8] | growth inhibition ([6]; at 50.0 µM)
1 | Cc1ccc2c(c1)C1(SCC(=O)N1c1ccc(Cl)cc1)C(=O)N2 (configuration not stated) | 1 | 57% | 48.6% | 6 | 36% | 16.4% | 5 | 62% | 77.8% (active) | -1 | 28% | 20.8% | 4 | 74% (active) | 64.9% | -5 | 69% | 67.9%
2 | Nc1ccc2c(S(=O)(=O)O)cc(S(=O)(=O)O)cc2c1 | 3 | 0% | -21.6% | 2 | -1% | -6.25% | 0 | -2% | -10.4% | 3 | 2% | 61.4% | 2 | -2% | 6.3% | 1 | -1% | -31.4%
3 | N#CC(C(=O)C(N)=O)c1ccc(Cl)cc1Cl (configuration not stated) | 0 | -2% | 82.2% (active) | 1 | 6% | 99.6% (active) | 1 | 0% | 99.6% (active) | -4 | 8% | 91.3% (active) | -1 | 21% | 96.6% (active) | -3 | 2% | 99.2% (active)
4 | COc1ccccc1NC(=O)Oc1ccc(C(C)(CCC(=O)O)c2ccc(OC(=O)Nc3ccccc3OC)cc2)cc1 | -2 | 13% | -9.65% | 8 | 25% | -1.8% | -31 | -7% | 11.7% | 2 | -20% | 39.8% | 0 | 15% | 8.05% | -26 | -45% | -24.6%
5 | Clc1sc2ccccc2c1Cl | 2 | -18% | 22.2% | -5 | -3% | -11.9% | 2 | 1% | 25.2% | 4 | -4% | 36.6% | -79 | 0% | -7.55% | -1 | -2% | 14.6%
6 | Cc1cc(NC(=S)SCc2ccc(Cl)cc2)ccc1F | 5 | 66% | 97.5% (active) | 1 | 70% (active) | 96% (active) | 2 | 95% (active) | 97.8% (active) | -7 | 99% (active) | 88% (active) | 19 | 97% (active) | 98.5% (active) | 2 | 89% (active) | 96.4% (active)
7 | S=C(Nc1ccccn1)c1ccccn1 | -3 | 9% | 23.9% | 6 | 21% | 50.3% | 2 | 43% | 69% | -11 | -7% | 18.6% | 3 | 33% | 55.8% | 3 | 46% | 51.4%
8 | O=S1(=O)CCc2ccccc2C(Br)C1Br (configuration not stated) | 13 | 98% (active) | 100% (active) | 7 | 99% (active) | 99.6% (active) | 15 | 12% | 99.5% (active) | 17 | 99% (active) | 98.3% (active) | -6 | 99% (active) | 98.2% (active) | 10 | 99% (active) | 99.3% (active)
9 | COc1ccc(-c2cc(C(=O)O)c3cccc(C(F)(F)F)c3n2)cc1 | 15 | 85% (active) | 67.9% | 4 | 83% (active) | 57.6% | 0 | 92% (active) | 72.9% (active) | 22 | 80% (active) | 64.5% | 12 | 78% (active) | 59% | 17 | 96% (active) | 89.7% (active)
